According to PubChem BioAssay (NCI):
Compounds without any hit were thinned out: in the full panel of roughly 83,000, 20% have a hit.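 Growth was measured after 48 h exposure to one concentration of compound in 96-well plates. Values under 10 count as active.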 Calls of active or inactive are those of the source.

Legend:
Assay in all cases: NCI-60 one-dose screen, 48 h (100 = growth as untreated, 0 = no growth, -100 = all killed)
Details in all cases: 10 µM unless noted
SK-MEL-2 melanoma = tested on: SK-MEL-2 melanoma
EKVX NSCLC = tested on: EKVX NSCLC
SN12C renal = tested on: SN12C renal
UO-31 renal = tested on: UO-31 renal
TK-10 renal = tested on: TK-10 renal
ACHN renal = tested on: ACHN renal
CAKI-1 renal = tested on: CAKI-1 renal
A498 renal = tested on: A498 renal
CCRF-CEM leukemia = tested on: CCRF-CEM leukemia
MOLT-4 leukemia = tested on: MOLT-4 leukemia

Measured: growth

CN1CCN(Cc2ccc3c(NNC(=O)c4ccccc4)nc4cc(F)ccc4n23)CC1
inactive: SK-MEL-2 melanoma 57.7% | EKVX NSCLC 21.5% | SN12C renal 17.2% | TK-10 renal 30% | ACHN renal 11.5% | CAKI-1 renal 11.8% | CCRF-CEM leukemia 12.2% | MOLT-4 leukemia 12%
active: UO-31 renal 7.31% | A498 renal -7.93%

Oc1ccc(CN2CCC(N3CCCCC3)CC2)c2cccnc12
inactive: EKVX NSCLC 45.6% | SN12C renal 22.2% | CAKI-1 renal 44% | A498 renal 71.3% | CCRF-CEM leukemia 35.8% | MOLT-4 leukemia 41.2%
active: SK-MEL-2 melanoma 2.95% | UO-31 renal 5.93% | TK-10 renal -58.5% | ACHN renal 8.86%

CCCCNC(=O)Oc1ccc(/C(=C(/CC)Cc2ccccc2)c2ccc(OCCN3CCCCCC3)cc2)cc1
inactive: SK-MEL-2 melanoma 84.9% | EKVX NSCLC 59.2% | SN12C renal 25.8% | UO-31 renal 35.2% | TK-10 renal 92.4% | ACHN renal 66.4% | CAKI-1 renal 72.1% | A498 renal 72%
active: CCRF-CEM leukemia 5.36% | MOLT-4 leukemia 2.34%

Cc1nc2sc(C(=O)Nc3ccccc3)c(N)c2cc1C(=O)c1ccccc1
inactive: SK-MEL-2 melanoma 49.9% | EKVX NSCLC 35.2% | SN12C renal 81.5% | UO-31 renal 59.5% | TK-10 renal 54.7% | ACHN renal 51.7% | CAKI-1 renal 35.6% | MOLT-4 leukemia 31.6%
active: A498 renal -3.88% | CCRF-CEM leukemia 8.47%

Cc1cc(Cl)ccc1NC(=O)c1cc2ccccc2cc1O
active: SK-MEL-2 melanoma -2.55% | SN12C renal 3.74% | UO-31 renal -2.52% | TK-10 renal -0.787% | ACHN renal 8.67% | CAKI-1 renal -5.76% | A498 renal -12.8% | CCRF-CEM leukemia 8.07%
inactive: EKVX NSCLC 44.2% | MOLT-4 leukemia 17.7%

CCOC(=O)c1cc(C(=O)c2cc(OC)c(OC)c(OC)c2)n2ccc(-c3ccncc3)cc12
inactive: SK-MEL-2 melanoma 86.5% | EKVX NSCLC 101% | SN12C renal 97.8% | UO-31 renal 70.3% | TK-10 renal 100% | ACHN renal 99.8% | CAKI-1 renal 84.5% | A498 renal 85.6% | CCRF-CEM leukemia 90% | MOLT-4 leukemia 115%

Cc1cccc2c1NC(=O)C2(c1ccc(O)cc1)c1ccc(O)cc1
inactive: SK-MEL-2 melanoma 89.2% | EKVX NSCLC 75.7% | SN12C renal 11.2% | UO-31 renal 89.2% | TK-10 renal 28.8% | ACHN renal 78.5% | CAKI-1 renal 94.1% | A498 renal 81.5% | CCRF-CEM leukemia 71.2% | MOLT-4 leukemia 84.2%

O=C(Cn1cc(CN2CCCCCC2)nn1)Nc1ccc2c(ccn2Cc2ccccc2)c1
active: CCRF-CEM leukemia 1.87%
inactive: SK-MEL-2 melanoma 93.2% | EKVX NSCLC 96.1% | SN12C renal 101% | UO-31 renal 54.4% | TK-10 renal 92.2% | ACHN renal 107% | CAKI-1 renal 87.6% | A498 renal 95.2% | MOLT-4 leukemia 89.9%

CN1CCN(c2ccc(NC(=O)c3cncnc3Nc3ccc(OCc4ccccn4)c(Cl)c3)cc2)CC1
inactive: SK-MEL-2 melanoma 21.6% | EKVX NSCLC 85.6% | SN12C renal 59.2% | TK-10 renal 92.4% | ACHN renal 51.8% | CAKI-1 renal 64.2% | A498 renal 67.2% | CCRF-CEM leukemia 11.2%
active: UO-31 renal -72.1% | MOLT-4 leukemia 8.56%

CCN1C(=O)N(CC)C2C1NN=c1s/c(=C\c3cccc([N+](=O)[O-])c3)c(=O)n12 (stereo not given)
inactive: SK-MEL-2 melanoma 43.4% | EKVX NSCLC 50.5% | SN12C renal 25.5% | UO-31 renal 41.1% | TK-10 renal 69.6% | ACHN renal 32.9% | CAKI-1 renal 25.7% | A498 renal 13% | CCRF-CEM leukemia 10.8% | MOLT-4 leukemia 15.6%

N#Cc1cnc(NCCc2ccncc2)nc1-n1cnc2ccccc21
inactive: SK-MEL-2 melanoma 34.6% | EKVX NSCLC 72.6% | SN12C renal 65.1% | UO-31 renal 33.3% | TK-10 renal 20.4% | ACHN renal 26.1% | A498 renal 29.6% | CCRF-CEM leukemia 77.2% | MOLT-4 leukemia 47.3%
active: CAKI-1 renal 8.54%

COc1ccc(/C=C2\C(=O)N=C3N2NC(c2cc(Br)ccc2O)C=C(C)N3c2ccccc2)cc1 (stereo not given)
inactive: SK-MEL-2 melanoma 104% | EKVX NSCLC 105% | SN12C renal 97.6% | UO-31 renal 81.6% | TK-10 renal 118% | ACHN renal 99% | CAKI-1 renal 96.5% | A498 renal 94.1% | CCRF-CEM leukemia 99.8% | MOLT-4 leukemia 97.4%

COC(=O)c1c2c(c(C)[n+]([O-])c1C)C(=O)C=C(NCc1ccc(OC)cc1)C2=O
inactive: TK-10 renal 28.4%
active: SK-MEL-2 melanoma -22.2% | EKVX NSCLC -57.6% | SN12C renal -63% | UO-31 renal -9.55% | ACHN renal -11.5% | CAKI-1 renal 0.875% | A498 renal -15.4% | CCRF-CEM leukemia 3.4% | MOLT-4 leukemia -35.5%

O=C(/C=C/c1ccc(Cl)cc1)c1cccc(Nc2nc(Nc3ccccc3)nc(Nc3ccccc3)n2)c1
inactive: SK-MEL-2 melanoma 45.7% | EKVX NSCLC 106% | SN12C renal 102% | UO-31 renal 61.8% | TK-10 renal 92.6% | ACHN renal 92.9% | CAKI-1 renal 83.6% | A498 renal 95.2% | CCRF-CEM leukemia 76.2% | MOLT-4 leukemia 61.7%

O=C(O)c1ccc(-n2cc(/C=N/Nc3ccc(F)cc3)c(-c3cc4ccccc4oc3=O)n2)cc1
inactive: SK-MEL-2 melanoma 83.3% | EKVX NSCLC 52.9% | SN12C renal 101% | UO-31 renal 39.8% | TK-10 renal 113% | ACHN renal 41% | CAKI-1 renal 68.6% | A498 renal 109% | CCRF-CEM leukemia 40.2% | MOLT-4 leukemia 48.1%

CN(CCn1sc(=O)n(Cc2ccccc2)c1=O)Cc1ccc2c(Cl)cc(Cl)c(O)c2n1
active: UO-31 renal -11.7%
inactive: SK-MEL-2 melanoma 66.9% | EKVX NSCLC 35.9% | SN12C renal 34.7% | TK-10 renal 63.7% | ACHN renal 27.8% | CAKI-1 renal 46.4% | A498 renal 68.4% | CCRF-CEM leukemia 27.6% | MOLT-4 leukemia 27.7%

C=C1C(=O)O[C@H]2[C@H]1CC/C(COC(=O)CCSCCC(=O)OC/C1=C/CC[C@@]3(C)O[C@H]3[C@H]3OC(=O)C(=C)[C@@H]3CC1)=C\CC[C@@]1(C)O[C@@H]21
inactive: SK-MEL-2 melanoma 23.8% | EKVX NSCLC 12% | A498 renal 69.8%
active: SN12C renal 0.113% | UO-31 renal -49.4% | TK-10 renal -3.89% | ACHN renal -12% | CAKI-1 renal 4.51% | CCRF-CEM leukemia -24.8% | MOLT-4 leukemia -25.7%

CCN1C(=O)N(CC)C2C1NN=c1s/c(=C\c3ccc(Cl)cc3Cl)c(=O)n12 (stereo not given)
inactive: SK-MEL-2 melanoma 45.7% | EKVX NSCLC 50.1% | SN12C renal 21.5% | UO-31 renal 35.9% | TK-10 renal 67.7% | ACHN renal 26.7% | CAKI-1 renal 21.1% | A498 renal 16.9% | MOLT-4 leukemia 12.9%
active: CCRF-CEM leukemia 9.4%

COC1=CC(c2ccc[nH]2)=N/C1=C\c1[nH]c(C)c(C(=O)OCc2ccccc2)c1C
active: SK-MEL-2 melanoma -63.1% | EKVX NSCLC -33.5% | SN12C renal -29.4% | UO-31 renal -87.9% | TK-10 renal -4.94% | ACHN renal -86.1% | CAKI-1 renal -40.7% | A498 renal -37.7% | MOLT-4 leukemia -7.67%
inactive: CCRF-CEM leukemia 13.4%

O=C(Cn1c(=O)sc2nc3ccccc3nc21)Nc1ncc(Cc2cccc(Cl)c2Cl)s1
inactive: SK-MEL-2 melanoma 103% | EKVX NSCLC 75.1% | SN12C renal 92.2% | UO-31 renal 65.5% | TK-10 renal 95.5% | ACHN renal 100% | CAKI-1 renal 71.7% | A498 renal 113% | CCRF-CEM leukemia 99.8% | MOLT-4 leukemia 99.8%

COc1ccc(Cc2cc(-c3ccccc3)nn(Cc3ccccc3)c2=O)cc1OC
inactive: SK-MEL-2 melanoma 36.1% | EKVX NSCLC 14.4% | SN12C renal 20.2% | UO-31 renal 14.7% | TK-10 renal 49.8% | ACHN renal 27.1% | CAKI-1 renal 46.3% | CCRF-CEM leukemia 43%
active: A498 renal -16.9% | MOLT-4 leukemia 9.1%

CC(C)=NNc1ccccn1
inactive: SK-MEL-2 melanoma 83.2% | EKVX NSCLC 18.8% | SN12C renal 45.4% | UO-31 renal 29.5% | TK-10 renal 39% | ACHN renal 27.9% | CAKI-1 renal 29.1% | A498 renal 78.1% | CCRF-CEM leukemia 26.8% | MOLT-4 leukemia 25.4%

CC1(c2ccccc2O)NN=C(/N=C/c2cccc([N+](=O)[O-])c2)N1C(Cc1c[nH]c2ccccc12)C(=O)O (stereo not given)
inactive: SK-MEL-2 melanoma 87.8% | EKVX NSCLC 77.6% | SN12C renal 94.2% | UO-31 renal 70.8% | TK-10 renal 141% | ACHN renal 91.1% | CAKI-1 renal 93.7% | A498 renal 90.9% | CCRF-CEM leukemia 81.9% | MOLT-4 leukemia 92.5%

COc1cc(CNS(=O)(=O)c2ccc(C)cc2)ccc1OCc1cn(-c2ccc(Br)cc2)nn1
inactive: SK-MEL-2 melanoma 104% | EKVX NSCLC 93.1% | SN12C renal 105% | UO-31 renal 69.3% | TK-10 renal 112% | ACHN renal 98.4% | CAKI-1 renal 91.6% | A498 renal 70.6% | CCRF-CEM leukemia 90.4% | MOLT-4 leukemia 101%

COc1ccc(C(=O)Nc2cccc(C3CC(=O)c4c(cc(OC)c(OC)c4OC)O3)c2)cc1 (stereo not given)
active: SK-MEL-2 melanoma -11.9% | A498 renal -2.96% | CCRF-CEM leukemia 9.44%
inactive: EKVX NSCLC 45% | SN12C renal 31.2% | UO-31 renal 33.7% | TK-10 renal 40.3% | ACHN renal 40.8% | CAKI-1 renal 33.3% | MOLT-4 leukemia 14.3%

O=C1N(Cc2ccccc2Cl)c2ccccc2C12NN=C(c1cccc(Cl)c1)S2 (stereo not given)
active: SK-MEL-2 melanoma -23.1% | EKVX NSCLC -31% | SN12C renal -19.8% | UO-31 renal -58.3% | TK-10 renal -3.68% | ACHN renal -47.1% | CAKI-1 renal -30.7% | A498 renal -85.9% | CCRF-CEM leukemia 1.03% | MOLT-4 leukemia -18%

Cc1ccc(C2=Nc3c(N)ncnc3NC(c3ccc4c(c3)OCO4)C2)cc1 (stereo not given)
active: CCRF-CEM leukemia -39.4%
inactive: SK-MEL-2 melanoma 61.8% | EKVX NSCLC 83.2% | SN12C renal 96.8% | UO-31 renal 60.9% | TK-10 renal 84.5% | ACHN renal 74.3% | CAKI-1 renal 56.6% | A498 renal 55.4% | MOLT-4 leukemia 49.3%
